Results with a measured potency or affinity are listed apart.
Columns and labels:
[1] = tested on: Staphylococcus aureus; details: Concentration 32 ug.mL-1; ASSAY_TEST Inhibition of Bacterial Growth; detection method Absorption (OD600); MEDIA CAMHB; plate type 384well; NBS; CORNING #3640; time 18 hr
[2] = tested on: Escherichia coli; details: Concentration 32 ug.mL-1; ASSAY_TEST Inhibition of Bacterial Growth; detection method Absorption (OD600); MEDIA CAMHB; plate type 384well; NBS; CORNING #3640; time 18 hr

Structure (SMILES) | Inhibition [1] [%] | Inhibition [2] [%]
N#Cc1c(-c2ccccc2)c2c(ccc3ccccc32)oc1=O | 27.54 | 15.75
C#CCN(C)c1nc(OC)c(C#N)cc1C#N | 10.54 | -19.1
N#CC1=C(N)Oc2c(ccc3ccccc23)C1c1cccc([N+](=O)[O-])c1 (centres undefined) | 17.39 | -10.4
COc1cccc(C2c3c(ccc4ccccc34)OC(=NBr)C2(Br)C#N)c1 (centres undefined) | 39.2 | -16.78
C=C1CN(Cc2ccccc2)c2c(C#N)c(-c3ccccc3)c(C#N)c(=N)n21 | 44.91 | -0.81
Cc1ccc(CNNC(=O)c2cc3ccccc3n2C)cc1 | -9.87 | -8.9
COc1ccc(C2c3c(ccc4ccccc34)OC(=N)C2(Br)C#N)cc1OC (centres undefined) | 9.13 | -16.19
C#CCn1c(N)c(C#N)c2cc(O)ccc21 | 28.27 | -2.03
O=C(Cc1c[nH]c2ccccc12)NN=Cc1ccccc1 | 3.3 | -3.03
COC1=C(C#N)CCC(=O)N1 | 33.45 | -6.96
CC#CCN(Cc1ccccc1)c1nc(N)c(C#N)c(-c2ccccc2)c1C#N | 17.54 | -2.98
N#CC1(Br)C(=N)Oc2ccc3ccccc3c2C1c1cccc([N+](=O)[O-])c1 (centres undefined) | 22.75 | -22.9
C/C(=N\NC(=O)c1cc2ccccc2n1Cc1ccccc1)C1CC1 | 7.87 | 7.24
CC1=C(C(=O)O[C@@H]2C[C@@]3(C)CC[C@H]2C3(C)C)C(c2ccccc2)C(C#N)=C(N)O1 (some centres undefined) | -12.42 | 16.17
C#CCN1CCc2nc3nc(NC4CCN(Cc5ccccc5)CC4)c(C#N)cc3c(N)c2C1 | 26.68 | -8.32
C#CCNc1nc(OC)c(C#N)c(-c2ccccc2)c1C#N | 49.28 | -4
NOC(=O)C1CCN(Cc2ccccc2)CC1 | 21.2 | 1.52
Cc1ccc(C(O)SNNc2nc(C)nc3c2c(C)nn3-c2ccccc2)cc1 (centres undefined) | 4.03 | 5.46
COc1ccccc1C1C(C#N)=C(N)Oc2[nH]nc(C)c21 (centres undefined) | 9.32 | 14.43
COc1ccc(C2C(C#N)=C(N)Oc3ccc4ccccc4c32)cc1OC (centres undefined) | 19.72 | -23.42
Cl.ClCCCCCN1CCCCC1 | 7.58 | 1.26

Structure (SMILES) | Inhibition [1] [%] | Inhibition [2] [%]
CC(=O)Oc1ccc(C=C2N=C(c3ccccc3)OC2=O)cc1 | 10.97 | 17.49
CN(Cc1cn(Cc2ccccc2)nn1)Cc1cc2cc(OCCCC3CCN(Cc4ccccc4)CC3)ccc2n1C | 10.05 | -17.67
N#CC1(Br)C(=NBr)Oc2ccc3ccccc3c2C1c1cccc([N+](=O)[O-])c1 (centres undefined) | 29.27 | -20.79
C=C1CN(C)c2c(C#N)c(-c3ccccc3)c(C#N)c(=O)n21 | 8.64 | -1.97
Cc1nc2c3c(C)nn(-c4ccccc4)c3ncn2n1 | 11.24 | 12.68
COc1cc(CCC(N)=O)ccc1O | 8.5 | 5.11
C=C1CNc2c(C#N)c(-c3ccccc3)c(C#N)c(=N)n21 | 17.65 | -9.94
O=C(NNC(Cc1ccccc1)Cc1ccccc1)c1cc2ccccc2[nH]1 | -3.72 | -3.49
C#CCN(C)c1nc(OC)c(C#N)c(-c2ccccc2)c1C#N | 44.46 | -5.76
C#CCN(C)Cc1cc2cc(OCCC3CCN(Cc4ccccc4)CC3)ccc2n1C.Cl | 28.43 | -29.82
C=C1CN(C)c2c(C#N)c(-c3ccccc3)c(C#N)c(=N)n21 | 11.22 | -20.05
N#C/C(=C\c1ccccc1Cl)C(=O)c1ccccc1 | 33.12 | 20.31
CCOC(=O)/C(C#N)=C\c1ccc(C)cc1 | 28.15 | 15.07
CCOC(=O)C1=C(C)Oc2nc3c(c(N)c2C1c1ccccc1OC)CCC3 (centres undefined) | 12.13 | 5.78
CC1CN(C)c2c(C#N)c(-c3ccccc3)c(C#N)c(=N)n21 (centres undefined) | 26.27 | -6.63
CN(C)c1nc2nc3c(c(N)c2c(-c2ccccc2)c1C#N)CCCC3 | 5.71 | -1.51
O=C1NC(=S)N/C1=C\c1ccccc1 | 13.95 | 8.87
O=C(NNCc1ccco1)c1cc2ccccc2[nH]1 | -6.59 | -6.94
CC(=O)CC(=O)N1[C@@H]2C[C@H]3CCC2(CS1(=O)=O)C3(C)C | 27.16 | 7.75
CCOC(=O)C1=C(C)Oc2nc3c(c(N)c2C1c1nccn1C)CCC3 (centres undefined) | 6.58 | -22.18
CSC1=NC(=Cc2cn(C(c3ccccc3)(c3ccccc3)c3ccccc3)c3ccccc23)C(=O)N1C | -1.08 | 9.28

Structure (SMILES) | Inhibition [1] [%] | Inhibition [2] [%]
CCOC(=O)C1=C(C)Oc2nc3c(c(N)c2C1c1nccn1C)CCCCC3 (centres undefined) | 10.64 | -6.7
C#CCN(C)c1ncc(C#N)c(N)n1 | 39.34 | -4.49
N#CC1=C(N)Oc2c(ccc3ccccc23)C1c1ccc(Cl)c(Cl)c1 (centres undefined) | 0.79 | 0.95
Cc1n[nH]c2c1C(c1ccc([N+](=O)[O-])cc1)C(C#N)=C(N)O2 (centres undefined) | 4.71 | 12.5
N#Cc1cc(C#N)c(NCCCCC2CCN(Cc3ccccc3)CC2)nc1N | 36.38 | -9.24
COc1ccc(C=C2N=C(SC)N(C)C2=O)cc1 | -4.46 | 0.92
COc1cccc(C=C2N=C(c3ccccc3)OC2=O)c1OC(C)=O | 5.66 | 4.51
O=C(Cc1cccc2ccccc12)N/N=C/c1c[nH]c2ccccc12 | 12.36 | 15.45
COc1ccc(C2C(C#N)=C(N)Oc3ccc4ccccc4c32)cc1 (centres undefined) | 37.68 | -4.54
O=Cc1c(-c2ccc(Br)cc2)nc2ccccn12 | 3.95 | 9.28
Cc1cnc2ccc(Br)cn12 | 2.9 | 6.35
Cl.Cl.Cn1c(CNc2ccccc2)cc2cc(OCCCC3CCN(Cc4ccccc4)CC3)ccc21 | 21.22 | -8.49
Cc1ccc(S(=O)(=O)N[C@H]2CC[C@H](O)CC2)cc1 | 22.82 | -6.91
CC1(C)OS(=O)(=O)C2=C1NC(N)=C(C#N)C2c1ccccc1 (centres undefined) | 8.23 | 10.42
Cc1ccccc1-c1c(C=N)c(N)nc2c1S(=O)(=O)OC2(C)C | 11.29 | 8.66
Nc1c2c(nc3c1c1ccccc1n3Cc1ccccc1)CCCC2 | 17.35 | -10.77
N#CC1=C(N)Oc2c(ccc3ccccc23)C1c1ccccc1 (centres undefined) | 23.38 | -4.89
N#Cc1c(N)nc(N2CCCCC2)c(C#N)c1-c1ccccc1 | 14.68 | -11.69
N#Cc1cc(C#N)c(N2CCCC2)nc1N1CCCC1 | 17.61 | 8.77
N#Cc1c(N)nc2[nH]nc(N)c2c1-c1ccccc1 | 40.83 | -6.5
N#CC1=C(N)Oc2ccc3ccccc3c2C1c1cccc([N+](=O)[O-])c1 (centres undefined) | 31.47 | -6.29

Structure (SMILES) | Inhibition [1] [%] | Inhibition [2] [%]
C=C1CN(C)c2c(C#N)cc(C#N)c(=S)n21 | 18.51 | -1.72
O=C(N/N=C/c1cccc(Cl)c1)c1cc2ccccc2[nH]1 | -16.68 | -12.27
N#Cc1cc(C#N)c(Cl)nc1Cl | 15.28 | -15.75
COC(=O)C1(NC(=O)c2ccccc2)CC1c1ccccc1 (centres undefined) | 1.83 | -4.02
Cl.Nc1c2c(nc3c1C(c1ccccc1)c1c(ccc4ccccc14)O3)CCCC2 (centres undefined) | 8.92 | 12.69
COc1cc(C2c3ccc4ccccc4c3Oc3nc4c(c(N)c32)CCCC4)ccc1O.Cl (centres undefined) | -4.49 | -1.18
COc1ccc(C=C2N=C(c3ccccc3)SC2=O)cc1 | 12.36 | 7.03
CN(C)c1ccc(C(=NNC(=O)c2cc3ccccc3[nH]2)c2ccc(N(C)C)cc2)cc1 | -9.28 | -3.28
Cc1[nH]c2ccc(OCc3ccccc3)cc2c1C(=O)NN | 3.15 | -5.77
O=C1SC(SCc2ccccc2)=NC1=Cc1ccc2c(c1)OCO2 | 0.74 | 10.84
C#CC[n+]1ccccc1N.[Br-] | 6.4 | 12.69
c1ccc(Cn2ccc3ccccc32)cc1 | 7.36 | 11.73
CC(C)CC(C)NNC(=O)c1cc2ccccc2[nH]1 (centres undefined) | -8.06 | -7.16
COc1ccccc1-c1c(C#N)c(=O)oc2c1ccc1ccccc12 | 27.34 | 19.18
C#CCN(C)c1nc(NCC2CCN(Cc3ccccc3)CC2)c(C#N)c(-c2ccccc2)c1C#N.Cl | 36.49 | -7.12
N#CC1(Br)C(=NBr)Oc2ccc3ccccc3c2C1c1ccccc1[N+](=O)[O-] (centres undefined) | 23.03 | -25.63
N#CC1(Br)C(=NBr)Oc2ccc3ccccc3c2C1c1ccc([N+](=O)[O-])cc1 (centres undefined) | 17.16 | -19.01
Br.C#CCNCC | 25.79 | 18.7
C#CCN(C)c1nc(Cl)c(C#N)c(-c2ccccc2)c1C#N | 13.59 | -10.42

Reference: ChEMBL document CHEMBL4513135, “CO-ADD screening of IQOG CSIS (Spain) compounds”
